# Measurements reported in PMC11006913.
# Columns and labels:
# Experiment in all cases: PBM; 200 nM protein, PBS
# Conditions in all cases: dsDNA, one strand shown
# [1] = molecular target: PITX2 (Homo sapiens, UniProt Q99697 72-157)
# [2] = molecular target: HOXD13 (Homo sapiens, UniProt P35453 263-343)
# [3] = molecular target: CRX (Homo sapiens, UniProt O43186 26-111, R41L)
# [4] = molecular target: NKX3-2 (Homo sapiens, UniProt P78367 192-278, P234S)
# [5] = molecular target: NKX3-2 (Homo sapiens, UniProt P78367 192-278)
# Chain of NKX3-2 (Homo sapiens, UniProt P78367 192-278) (P78367 192-278): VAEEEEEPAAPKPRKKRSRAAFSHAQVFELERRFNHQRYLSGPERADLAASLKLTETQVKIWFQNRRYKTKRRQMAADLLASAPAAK
# [6] = molecular target: SHOX (Homo sapiens, UniProt O15266 103-189, R173C)
# Chain of SHOX (O15266 103-189 R173C): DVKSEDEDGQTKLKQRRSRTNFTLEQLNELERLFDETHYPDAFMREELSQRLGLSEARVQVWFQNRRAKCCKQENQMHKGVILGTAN
# Chain of HOXD13 (P35453 263-343): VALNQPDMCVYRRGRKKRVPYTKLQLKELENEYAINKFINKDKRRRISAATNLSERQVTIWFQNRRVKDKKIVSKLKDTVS
# Chain of NKX3-2 (Homo sapiens, UniProt P78367 192-278, P234S) (P78367 192-278 P234S): as the sequence (P78367 192-278) above, with P43S counted along it
# Chain of CRX (O43186 26-111 R41L): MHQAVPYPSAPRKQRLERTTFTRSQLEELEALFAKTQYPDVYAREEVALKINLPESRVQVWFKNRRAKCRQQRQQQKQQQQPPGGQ
sequence,measurement,setting,value
CTAAATCC,binding signal,[1],"12.4 upbm affinity estimate (log intensity, higher = more binding, comparable within an allelic series)"
CGGAATCC,binding signal,[1],"10.1 upbm affinity estimate (log intensity, higher = more binding, comparable within an allelic series)"
AGGGATAG,binding signal,[1],"9.94 upbm affinity estimate (log intensity, higher = more binding, comparable within an allelic series)"
AAGCCCTA,binding signal,[1],"10.4 upbm affinity estimate (log intensity, higher = more binding, comparable within an allelic series)"
TGACGCAA,binding signal,[1],"8.04 upbm affinity estimate (log intensity, higher = more binding, comparable within an allelic series)"
ACGCCGAG,binding signal,[1],"8 upbm affinity estimate (log intensity, higher = more binding, comparable within an allelic series)"
GGCATTAC,binding signal,[1],"10.5 upbm affinity estimate (log intensity, higher = more binding, comparable within an allelic series)"
AGATTTAT,binding signal,[1],"11 upbm affinity estimate (log intensity, higher = more binding, comparable within an allelic series)"
ATTAGGCC,binding signal,[1],"10 upbm affinity estimate (log intensity, higher = more binding, comparable within an allelic series)"
AATTCCAC,binding signal,[1],"9.99 upbm affinity estimate (log intensity, higher = more binding, comparable within an allelic series)"
CCAAATCG,binding signal,[1],"9.39 upbm affinity estimate (log intensity, higher = more binding, comparable within an allelic series)"
ACTGGTGC,binding signal,[1],"7.7 upbm affinity estimate (log intensity, higher = more binding, comparable within an allelic series)"
GAACACGA,binding signal,[1],"8.02 upbm affinity estimate (log intensity, higher = more binding, comparable within an allelic series)"
ACTAAGCC,binding signal,[1],"12.4 upbm affinity estimate (log intensity, higher = more binding, comparable within an allelic series)"
GGATCCTA,binding signal,[1],"9.17 upbm affinity estimate (log intensity, higher = more binding, comparable within an allelic series)"
ACCGTTGC,binding signal,[1],"8.17 upbm affinity estimate (log intensity, higher = more binding, comparable within an allelic series)"
AATCCAAT,binding signal,[1],"10.9 upbm affinity estimate (log intensity, higher = more binding, comparable within an allelic series)"
GGATTTAC,binding signal,[1],"12.3 upbm affinity estimate (log intensity, higher = more binding, comparable within an allelic series)"
ACATACGT,binding signal,[1],"8.05 upbm affinity estimate (log intensity, higher = more binding, comparable within an allelic series)"
ACCACCGT,binding signal,[1],"8.12 upbm affinity estimate (log intensity, higher = more binding, comparable within an allelic series)"
AAAGCCGA,binding signal,[1],"9.6 upbm affinity estimate (log intensity, higher = more binding, comparable within an allelic series)"
CATGTTCG,binding signal,[1],"8.09 upbm affinity estimate (log intensity, higher = more binding, comparable within an allelic series)"
ACAGGGTG,binding signal,[1],"7.94 upbm affinity estimate (log intensity, higher = more binding, comparable within an allelic series)"
TCTTGGCA,binding signal,[1],"7.96 upbm affinity estimate (log intensity, higher = more binding, comparable within an allelic series)"
GACAACGC,binding signal,[1],"7.92 upbm affinity estimate (log intensity, higher = more binding, comparable within an allelic series)"
GCGGCGCC,binding signal,[1],"7.97 upbm affinity estimate (log intensity, higher = more binding, comparable within an allelic series)"
GACGGTGA,binding signal,[1],"8.15 upbm affinity estimate (log intensity, higher = more binding, comparable within an allelic series)"
ATACCTTA,binding signal,[1],"9.97 upbm affinity estimate (log intensity, higher = more binding, comparable within an allelic series)"
GAAGGTCA,binding signal,[1],"7.87 upbm affinity estimate (log intensity, higher = more binding, comparable within an allelic series)"
GCCGGATA,binding signal,[1],"9.58 upbm affinity estimate (log intensity, higher = more binding, comparable within an allelic series)"
ATAAATCC,binding signal,[1],"12.3 upbm affinity estimate (log intensity, higher = more binding, comparable within an allelic series)"
GGATACTA,binding signal,[1],"9.25 upbm affinity estimate (log intensity, higher = more binding, comparable within an allelic series)"
TATGATCA,binding signal,[1],"9.32 upbm affinity estimate (log intensity, higher = more binding, comparable within an allelic series)"
CACTAGTG,binding signal,[1],"8.21 upbm affinity estimate (log intensity, higher = more binding, comparable within an allelic series)"
GGTATTAA,binding signal,[1],"12.3 upbm affinity estimate (log intensity, higher = more binding, comparable within an allelic series)"
CAGTTTCA,binding signal,[1],"7.95 upbm affinity estimate (log intensity, higher = more binding, comparable within an allelic series)"
CCATTCAC,binding signal,[1],"8.31 upbm affinity estimate (log intensity, higher = more binding, comparable within an allelic series)"
AAGGGATT,binding signal,[1],"11.6 upbm affinity estimate (log intensity, higher = more binding, comparable within an allelic series)"
CGTTGTCA,binding signal,[1],"8.02 upbm affinity estimate (log intensity, higher = more binding, comparable within an allelic series)"
CGAGCGTC,binding signal,[1],"7.93 upbm affinity estimate (log intensity, higher = more binding, comparable within an allelic series)"
CGACGTCA,binding signal,[1],"8.05 upbm affinity estimate (log intensity, higher = more binding, comparable within an allelic series)"
CAACCATC,binding signal,[1],"8.24 upbm affinity estimate (log intensity, higher = more binding, comparable within an allelic series)"
ACTCGACC,binding signal,[1],"7.76 upbm affinity estimate (log intensity, higher = more binding, comparable within an allelic series)"
AGGGCTTA,binding signal,[1],"12.3 upbm affinity estimate (log intensity, higher = more binding, comparable within an allelic series)"
AAATCTCC,binding signal,[1],"10.8 upbm affinity estimate (log intensity, higher = more binding, comparable within an allelic series)"
CTATCGCC,binding signal,[1],"8.13 upbm affinity estimate (log intensity, higher = more binding, comparable within an allelic series)"
CTGGCCGC,binding signal,[1],"8.13 upbm affinity estimate (log intensity, higher = more binding, comparable within an allelic series)"
CAGTACTG,binding signal,[1],"7.98 upbm affinity estimate (log intensity, higher = more binding, comparable within an allelic series)"
GCATGCAC,binding signal,[1],"7.85 upbm affinity estimate (log intensity, higher = more binding, comparable within an allelic series)"
CACCGGGC,binding signal,[1],"7.98 upbm affinity estimate (log intensity, higher = more binding, comparable within an allelic series)"
TATTAGCA,binding signal,[1],"10.1 upbm affinity estimate (log intensity, higher = more binding, comparable within an allelic series)"
AGCACGCC,binding signal,[1],"8.07 upbm affinity estimate (log intensity, higher = more binding, comparable within an allelic series)"
GCTTAGAA,binding signal,[1],"10.2 upbm affinity estimate (log intensity, higher = more binding, comparable within an allelic series)"
CAGTTCCG,binding signal,[1],"8.03 upbm affinity estimate (log intensity, higher = more binding, comparable within an allelic series)"
CAACGGGC,binding signal,[1],"7.95 upbm affinity estimate (log intensity, higher = more binding, comparable within an allelic series)"
ACACAATA,binding signal,[2],"10.6 upbm affinity estimate (log intensity, higher = more binding, comparable within an allelic series)"
TAACTAAA,binding signal,[2],"10.7 upbm affinity estimate (log intensity, higher = more binding, comparable within an allelic series)"
GCGCTGCA,binding signal,[1],"8.03 upbm affinity estimate (log intensity, higher = more binding, comparable within an allelic series)"
GATAAGCC,binding signal,[1],"12.3 upbm affinity estimate (log intensity, higher = more binding, comparable within an allelic series)"
same,binding signal,[3],"12.4 upbm affinity estimate (log intensity, higher = more binding, comparable within an allelic series)"
GAGTGCGC,binding signal,[1],"7.98 upbm affinity estimate (log intensity, higher = more binding, comparable within an allelic series)"
GTTAAAGA,binding signal,[2],"10.8 upbm affinity estimate (log intensity, higher = more binding, comparable within an allelic series)"
ATCAATAC,binding signal,[2],"10.5 upbm affinity estimate (log intensity, higher = more binding, comparable within an allelic series)"
AAGCTAGG,binding signal,[1],"9.89 upbm affinity estimate (log intensity, higher = more binding, comparable within an allelic series)"
same,binding signal,[4],"10.4 upbm affinity estimate (log intensity, higher = more binding, comparable within an allelic series)"
same,binding signal,[5],"10.4 upbm affinity estimate (log intensity, higher = more binding, comparable within an allelic series)"
AGACTATA,binding signal,[2],"10.7 upbm affinity estimate (log intensity, higher = more binding, comparable within an allelic series)"
AATGAGTA,binding signal,[2],"10.8 upbm affinity estimate (log intensity, higher = more binding, comparable within an allelic series)"
CAAAATAC,binding signal,[1],"9.13 upbm affinity estimate (log intensity, higher = more binding, comparable within an allelic series)"
GACGTTTA,binding signal,[2],"10.7 upbm affinity estimate (log intensity, higher = more binding, comparable within an allelic series)"
CGAGATTA,binding signal,[1],"12.3 upbm affinity estimate (log intensity, higher = more binding, comparable within an allelic series)"
same,binding signal,[3],"12.4 upbm affinity estimate (log intensity, higher = more binding, comparable within an allelic series)"
AATTATGG,binding signal,[6],"9.26 upbm affinity estimate (log intensity, higher = more binding, comparable within an allelic series)"
ACGGTGCC,binding signal,[1],"7.94 upbm affinity estimate (log intensity, higher = more binding, comparable within an allelic series)"
same,binding signal,[4],"10.5 upbm affinity estimate (log intensity, higher = more binding, comparable within an allelic series)"
same,binding signal,[5],"10.5 upbm affinity estimate (log intensity, higher = more binding, comparable within an allelic series)"
TAAGCTTA,binding signal,[1],"12.3 upbm affinity estimate (log intensity, higher = more binding, comparable within an allelic series)"
